Bioassay records deposited in PubChem BioAssay by The Scripps Research Institute Molecular Screening Center.
A selection: hits, their analogues and other compounds. The true share with any hit is near 2.3%.
M1 antag: human CHRM1 antagonism; P11229; inhibition, % at 3 µM; hit rate 1.3% among 360,000; CHO-K1 hM1, Fluo-8 calcium fluorescence, ACh EC80 antagonist; AID 588852;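 active = percent inhibition above its own plate's cutoff, namely the mean of that plate's compound wells plus 3 SD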;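 also: peak over basal fluorescence ratio during 140 s after agonist addition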
Target sequence (P11229 whole entry, looked up): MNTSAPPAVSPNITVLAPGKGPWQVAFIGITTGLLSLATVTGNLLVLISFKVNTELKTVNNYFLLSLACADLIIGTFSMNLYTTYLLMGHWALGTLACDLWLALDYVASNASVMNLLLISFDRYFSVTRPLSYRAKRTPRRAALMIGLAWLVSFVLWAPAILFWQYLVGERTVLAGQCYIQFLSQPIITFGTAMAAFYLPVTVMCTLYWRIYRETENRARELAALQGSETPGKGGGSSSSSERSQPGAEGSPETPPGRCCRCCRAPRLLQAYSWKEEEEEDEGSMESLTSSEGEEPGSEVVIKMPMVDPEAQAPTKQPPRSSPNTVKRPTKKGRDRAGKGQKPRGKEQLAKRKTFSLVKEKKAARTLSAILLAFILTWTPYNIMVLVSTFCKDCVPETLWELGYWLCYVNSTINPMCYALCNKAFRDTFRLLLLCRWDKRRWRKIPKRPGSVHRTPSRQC
CHO-K1 Ca antag: counter-screen for M1 antagonists: effect in parental CHO-K1 cells; AID 602250; inhibition, % at 3 µM; ATP-induced calcium, Fluo-8 fluorescence; hit rate 0.6% among 360,000;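 active = inhibition above a per-plate cutoff, the plate's mean sample inhibition plus 3 SD, cut at about 24% in these data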
CHRM1 agonist: human M1 muscarinic receptor agonism; CHO-K1 hM1, Fluo-8 calcium fluorescence, agonist mode; 0% DMSO, 100% acetylcholine EC100; activation, % at 3 µM; P11229; hit rate 0.33% among 360,000;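 active = activation above the run's mean compound activation plus 3 SD, cut at about 16% in these data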;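 also: peak over basal fluorescence ratio within a 140 s kinetic read after compound addition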
M1 PAM parental: nonselective activator or artifact in parental CHO-K1 calcium assay | AID 602247 | ATP EC20, Fluo-8 calcium fluorescence; 0% at ATP EC20, 100% at ATP max | activation, % at 3 µM | hit rate 0.02% among 360,000;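 active = activation above the run cutoff, the mean activation of all test compounds plus 3 SD, cut at about 40% in these data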;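 also: peak over basal fluorescence ratio in a 140 s read after ATP addition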
CHO-K1 Ca ag: counter-screen for M1 agonists: effect in parental CHO-K1 cells | activation, % at 3 µM | hit rate 0.48% among 360,000 | Fluo-8 calcium fluorescence; scaled to maximal ATP response, vehicle zero | AID 602248; in the data active = activation above about 15%;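 also: untransfected CHO-K1 host cells lacking M1 receptor as counterscreen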
CHRM1 PAM: positive allosteric modulators of human M1 muscarinic receptor; P11229; CHO-K1 hM1, Fluo-8 calcium fluorescence, ACh EC20; 0% = ACh EC20, 100% = maximal ACh; activation, % at 3 µM; hit rate 0.088% among 360,000; in the data active = activation above about 19%, passing the limit was not always enough
Each line names hits and unclear results; the compound was inactive in the other large screens.

CN1CCN(C2=CC3=CC(=C(C#N)C#N)CCC3CC2)CC1 (stereo unspecified)	M1 antag 103.0, CHO-K1 Ca antag 85.2, CHRM1 agonist 896.4, CHO-K1 Ca ag 522.4
c1ccc(Oc2cccc(OCCCCN3CCCC3)c2)cc1	M1 antag 40
COc1ccc(S(=O)(=O)Nc2cccc(N(C)S(C)(=O)=O)c2)cc1Br	CHO-K1 Ca ag 16
O=C(O)c1cn(Cc2ccccc2)c2ccccc2c1=O	M1 antag 62, CHRM1 agonist 82
CCOc1ccc(Cl)cc1-c1cc(C(=O)NCc2cccc(C(F)(F)F)c2)[nH]n1	none
CCOC(=O)c1c(C)[nH]c(C(=O)OCC(=O)Nc2cc(Cl)ccc2OC)c1C	none
CC1(c2nnc(-c3cccc(Cl)c3)o2)CC(c2ccccc2Br)=NO1 (stereo unspecified)	none
OC(c1ccccc1)C(NCc1ccccc1)c1ccccc1 (stereo unspecified)	none
CN(C)c1cc[n+](CC(=O)c2ccc(-c3ccccc3)cc2)cc1	M1 antag 42
CCN(CC(=O)Nc1ccc2c(c1)OCCO2)C(=O)/C=C/c1ccc(OC)cc1OC	none
COC(=O)c1ccc(CN2CCN(C3CCCCC3)C(CCO)C2)cc1 (stereo unspecified)	M1 antag 60
COc1cccc(OC)c1OCCCCN1CCC(Cc2ccccc2)CC1	M1 antag 47
CCOC(=O)CN1C(=O)Nc2ccc(Br)cc2C1c1ccccc1 (stereo unspecified)	M1 antag 50
Nc1c2ccccc2nc2ccccc12	none
CSc1nc(C)c(C(=O)C[n+]2ccccc2)cc1C#N	M1 antag 27.5
CCNC(=O)c1cc(Br)ccc1Cl	CHO-K1 Ca antag 24
COc1cc(OC)c(OC)cc1CNCCSc1nnnn1C	CHO-K1 Ca ag 19
COC(=O)c1ccc(CO/N=C(\NC(C)=O)c2nonc2NC(C)=O)cc1	CHRM1 agonist 17
COc1ccccc1NC(=O)c1ccccc1-c1nc(-c2ccccc2OC)no1	M1 antag 29
CC(=O)/C(C(=N)N1CCN(C(c2ccccc2)c2ccccc2)CC1)=C(\C)O	M1 antag 99.5
COc1ccc(C(=O)NC(=S)Nc2ccc(CN3CCOCC3)cc2)cc1Cl	none
O=C1[C@H]2C(c3ccccc3)=NN(c3ccccc3)[C@H]2C(=O)N1c1ccccc1	none
O=C(Nc1ccc(OCC(F)(F)C(F)F)c(C(F)(F)F)c1)c1ccc(Cl)cc1	M1 antag 36
CC1CC(C)CN(CCCNC(=O)C2CCCN(c3ncnc4c3nc3n4CCCCC3)C2)C1 (stereo unspecified)	M1 antag 29
CCOc1ccccc1OCCN1CCC(Cc2ccccc2)CC1	none
Cc1cc(S(=O)(=O)NC2CCN(Cc3ccccc3)CC2)c(C)cc1Cl	M1 antag 52
COCCCNC(=S)Nc1c(C)cc(C)cc1C	none
O=C(CNCCO)N1N=C(c2cccs2)CC1c1cccs1 (stereo unspecified)	none
O=C(Nc1ccccn1)c1cc(-c2cccc(Cl)c2)nc2ccccc12	none
CCn1cc(/C=C(\NC(=O)c2ccccc2)C(=O)NCCCN2CCOCC2)c2ccccc21	none
c1ccc(C[C@H]2CN=C(Nc3ccccc3)N2CC2CCCC2)cc1	none (no result: M1 antag, CHRM1 agonist, CHRM1 PAM)
O=C(N/N=C/c1ccc(O)cc1O)c1ccc(CN2C(=O)c3cccc4cccc2c34)cc1	CHRM1 agonist 16
O=S(=O)(c1ccc(N2CCN(c3ccc(F)cc3)CC2)cc1)N1CCCC1	none
Nc1ccn([C@@H]2O[C@H](CNCc3cnc(N4CCOCC4)nc3)[C@@H](O)[C@H]2O)c(=O)n1	none
CCOC(=O)C1=NOC2C3CC(C12)C1C(=O)N(CCc2ccc(OC)c(OC)c2)C(=O)C31 (stereo unspecified)	none
CCOc1ccc(C(=O)NC2CC3CCCC(C2)N3CC(C)C)cc1 (stereo unspecified)	M1 antag 39.9
CCN1CCN(C(=O)c2ccccc2N(Cc2ccccc2)S(=O)(=O)c2ccc(C)cc2)CC1	CHRM1 agonist 28
